# Source: PubChem BioAssay AID602478 (National Center for Advancing Translational Sciences (NCATS), 2012)
# Records with an inconclusive call do not appear. Unmarked numbers belong to inactive results. Activity calls are given as the source filed them. The call rests on the fitted dose curve; in most records, active means well fitted activation curve with a large enough effect; inconclusive means small, poorly fitted or top-dose-only effect; inactive means flat fitted curve, though single readings scatter.
# Target: Luciferin 4-monooxygenase (Photinus pyralis) (UniProt P08659)
# Test: FLuc inhibitory activity for the follow-up compounds in a cell-based translational read-through assay (72 hour incubation)
# Conditions: GripTite 293 FLucUGA read-through, luminescence; series mostly up to 38.3 µM; activation (luciferase signal increase): at the top concentration
# Excerpt: NCGC Assay Overview: Firefly (Photinus pyralis) luciferase is one of the most commonly used transcriptional reporters. It is considered one of the more dynamically responsive reporters - that is, responsive to changes in reporter transcription - as it requires no post-translational modifications and is enzymatically active directly after protein synthesis (Wood, 1998). With no endogenous expression in mammalian cells and without the requirement of external excitation, it offers very little background signal, thus generally providing excellent signal to background for most assays. Previous profiling work to determine the prevalence of compounds that affect FLuc enzymatic activity (PubChem AID 411) identified that ~3% of the MLSMR library (then at ~72K) inhibited FLuc (Auld et al., 2008). […] Of the compounds identified in this profile that inhibited FLuc, 151 compounds were selected for further analysis, in an effort to better understand their mode of inhibiting FLuc. The assay described here was to determine the activity of the compounds in a cell-based firefly luciferase reporter gene assay originally designed to identify compounds that enchanced translational read-through of a FLuc cDNA that contained a premature stop codon (Auld et al., 2009; Auld et al., 2010). Compounds that enhance translational read-through or compounds that stabilize FLuc intracellularly are identified as active compounds in the assay.
# NCGC Assay Protocol Summary: Reagents: Transient transfection of FlucUGA construct: TransFast Transfection Reagent (Promega #E2431); FLucUGA construct (refer to Auld et al., 2009) #GripTite 293 MSR Cell Line (Invitrogen #R795-07) #Complete growth media: DMEM (Invitrogen #11965), 10% HIFBS, 0.1mM MEM NEAA, 5mL/L pen-strep (of 5000U/mL stock), 600ug/mL Geneticin #Assay media: DMEM without phenol red (Invitrogen #21063), 5% charcoal-stripped HIFBS (Hyclone #SH30071.03), 0.1mM MEM NEAA In-house detection reagent: 300mM Tris-HCl, 300mM Trizma base, 300mM MgCl, 1% Triton-X100, 5mM DTT, 500uM Coenzyme A trilithium salt (Sigma #C3019),450uM ATP (Sigma #A7699), 1mM D-luciferin sodium salt monohydrate (Biosynth #L8240) Control compounds used were two known firefly luciferase inhibitors (3-(5-(3-chlorophenyl)-1,2,4-oxadiazol-3-yl)benzoic acid and 5-(2-fluorophenyl)-3-phenyl-1,2,4-oxadiazole), and DMSO. Assay Summary: Transient transfection of FlucUGA construct: Day 1: GripTite cells were plated in T175 flasks at a density of 1.75 x 10^7 cells/T175 flask in complete growth media without Geneticin and allowed to grow ON in a 37 degrees Celsius incubator. Day 2: Cells in T175 flask were transfected - with 10ug of DNA and 30uL Transfast in 12mL complete growth media without serum and without Geneticin for 4 hours at 37 degrees Celsius. After incubation, cells were trypsinized, spun down, and resuspended to a concentration of 3.3 x 10^5 cells/mL in assay media. 6uL of cells in assay buffer were dispensed at 2000cells/well (3.3 x 10^5 cells/mL) into Greiner solid-white TC-treated 1536-well plates using a Multidrop Combi (Thermo Fisher Scientific). Plates were incubated for one hour at 37 degree Celsius, 95% humidity, 5% CO2. These assay plates were then treated with 23nL of compound or DMSO using a Kalypsys pin tool, which allows for delivery of a 12-point titration of each compound to the assay plate, with a final compound concentration ranging from approximately ~38uM to 0.2nM. Assay plates were then incubated for 72 hours. After incubation, plates were washed three times with DPBS (7uL/well). After the third wash, 6uL of DPBS was added to each well. 3uL of 3X luciferase detection reagent was then added to each well using a flying reagent dispenser (FRD). After a 15 minute incubation to allow for cell lysis, luciferase activity was measured using a ViewLux CCD imager (PerkinElmer), with an average exposure time of 2-12 seconds.
# Luciferin 4-monooxygenase (Photinus pyralis), sequence (P08659 whole entry, looked up): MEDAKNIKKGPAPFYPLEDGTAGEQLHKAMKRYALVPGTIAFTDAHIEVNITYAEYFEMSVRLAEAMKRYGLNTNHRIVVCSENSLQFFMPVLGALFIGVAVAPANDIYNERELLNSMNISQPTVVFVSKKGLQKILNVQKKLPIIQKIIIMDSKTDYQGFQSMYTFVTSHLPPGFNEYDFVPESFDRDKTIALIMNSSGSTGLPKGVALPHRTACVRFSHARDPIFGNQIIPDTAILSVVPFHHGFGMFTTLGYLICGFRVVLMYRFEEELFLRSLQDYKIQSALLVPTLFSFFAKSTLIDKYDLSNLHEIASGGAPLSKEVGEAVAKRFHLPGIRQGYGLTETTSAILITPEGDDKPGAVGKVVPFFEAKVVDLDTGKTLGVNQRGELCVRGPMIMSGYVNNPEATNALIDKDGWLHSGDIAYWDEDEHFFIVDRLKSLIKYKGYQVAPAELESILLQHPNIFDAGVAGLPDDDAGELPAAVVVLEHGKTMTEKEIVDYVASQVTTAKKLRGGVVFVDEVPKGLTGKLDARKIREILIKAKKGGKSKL
Compound,activation (luciferase signal increase) [%],Potency
Cc1c(NC(=O)C(C)(C)C)cccc1-c1nc2ccccc2s1,16,–
Nc1ccc(-c2nc3ccc(N)cc3s2)cc1,–,4000 nM (active)
Cc1ccc(S(=O)(=O)N2CCOCC2)cc1C(=O)Nc1ccccc1C(=O)O,-2.13,–
O=C(Nc1ccccc1C(=O)O)c1ccc(NC(=O)C2CC2)cc1,0.322,–
Nc1ccc(-c2nc3ccc(C(=O)O)cc3s2)cc1,–,159 nM (active)
CCOc1ccc2nc(NC(=O)c3ccoc3C)sc2c1,–,449 nM (active)
O=C(O)c1cccc(NC(=O)c2ccc(S(=O)(=O)c3ccccc3)cc2)c1,-1.83,–
O=C(Nc1ccccc1C(=O)O)c1cccc(NC(=O)c2ccc(Br)o2)c1,2.35,–
Cc1ccc(C(=O)Nc2cccc(C(=O)O)c2)cc1S(=O)(=O)N1CCOCC1,–,11300 nM (active)
O=C(Nc1ccccc1C(=O)O)c1cccc(S(=O)(=O)Nc2ccc(Br)cc2)c1,4.51,–
O=C(Cc1ccc(Cl)cc1)Nc1cccc(C(=O)Nc2ccccc2C(=O)O)c1,1.21,–
O=C(O)c1ccc(NC(=O)c2cccc(C(=O)Nc3ccc(C(=O)O)cc3)c2)cc1,-0.0974,–
Cc1c(NC(=O)c2cccs2)cccc1-c1nc2ccccc2s1,17.8,–
Cc1ccc(C(=O)Nc2ccc(C(=O)O)cc2)cc1S(=O)(=O)NCc1ccccc1,2.78,–
O=C(COC(=O)c1ccccc1[N+](=O)[O-])c1ccc2c(c1)OCO2,3.99,–
O=C(O)c1ccc(NC(=O)c2ccccc2NC(=O)c2cccc(Br)c2)cc1,10.8,–
